According to PubChem BioAssay:
Activity calls are given as the source filed them. Unless noted, no rule for the calls is given here.

What was measured:
[1] = A549 cell viability effects, profiling panel, calcein-AM fluorescence, 48 h, basal (AID 1162); details: higher = more signal; also: test concentration not given here
[2] = adipocyte viability effects, profiling panel, cell-based, 3T3-L1 adipocytes, calcein-AM fluorescence, 48 h, basal (AID 1163); details: 3T3-L1 adipocytes viability, higher = more signal; also: test concentration not given here
[3] = HepG2 cell viability effects, profiling panel, calcein-AM fluorescence, 48 h, basal (AID 1164); details: higher = more signal; also: test concentration not given here
[4] = MM1S cell viability effects, profiling panel, calcein-AM fluorescence, 48 h, basal (AID 1165); details: higher = more signal;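 also: viability of MM1S multiple myeloma cells under basal unstimulated conditions; test concentration not given here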
[5] = basal RPMI8226 viability, no added stimulus, profiling panel, cell-based, calcein-AM fluorescence, 48 h, PK04 Diversity Set (AID 1166); details: RPMI8226 myeloma viability, higher = more signal;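 also: cells grown under basal conditions without added stimulus; test concentration not given here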
[6] = basal HepG2 mitochondrial membrane potential changes, profiling panel, cell-based, JC-1 fluorescence, 24 h, 100 nL compound (AID 1167); details: higher = more signal; also: test concentration not given here
[7] = basal 3T3-L1 adipocyte mitochondrial potential changes, profiling panel, cell-based, JC-1 fluorescence, 3T3-L1 adipocytes, 24 h, 100 nL compound (AID 1168); details: JC-1 mitochondrial fluorescence, higher = more signal, called active from +8 up or from −8 down; also: test concentration not given here
[8] = basal RPMI8226 mitochondrial membrane potential changes, profiling panel, cell-based, JC-1 fluorescence, 24 h, 100 nL compound (AID 1169); details: RPMI8226 myeloma, JC-1 mitochondrial potential fluorescence, higher = more signal; also: test concentration not given here
[9] = basal MM1S mitochondrial membrane potential changes, profiling panel, cell-based, JC-1 fluorescence, 24 h, 100 nL compound (AID 1170); details: higher = more signal; also: test concentration not given here
[10] = A549 lung cancer cell viability effects, profiling panel, resazurin fluorescence, 24 h, PK04 Diversity Set (AID 1171); details: higher = more signal, called active from +8 up or from −8 down; also: test concentration not given here
[11] = HepG2 liver cancer cell viability effects, profiling panel, resazurin fluorescence, 24 h, PK04 Diversity Set (AID 1172); details: higher = more signal; also: test concentration not given here
[12] = basal S. cerevisiae growth modulation, no modifier, primary screen, OD600, strain BY4716, 24 h, basal condition (AID 1173); details: OD600, 24 h, higher = more signal, called active from +8 up or from −8 down
[13] = MM1S myeloma cell viability, profiling panel, resazurin fluorescence, basal, 24 h, PK04 Diversity Set (AID 1174); details: higher = more signal, called active from +8 up or from −8 down;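 also: MM1S multiple myeloma cell line; test concentration not given here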
[14] = target: Dihydroorotate dehydrogenase (quinone), mitochondrial (Plasmodium falciparum (isolate 3D7)) (UniProt Q08210); test: PfDHODH enzyme inhibitors, primary screen, biochemical, C-terminal His tag, absorbance 600 nm (AID 1175); details: DCIP absorbance 600 nm, higher = more signal, called active from +8 up or from −8 down;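 also: recombinant parasite enzyme with a five histidine tag at its C terminus; test concentration not given here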
Chain of Dihydroorotate dehydrogenase (quinone), mitochondrial (Plasmodium falciparum (isolate 3D7)) (Q08210 whole entry, looked up): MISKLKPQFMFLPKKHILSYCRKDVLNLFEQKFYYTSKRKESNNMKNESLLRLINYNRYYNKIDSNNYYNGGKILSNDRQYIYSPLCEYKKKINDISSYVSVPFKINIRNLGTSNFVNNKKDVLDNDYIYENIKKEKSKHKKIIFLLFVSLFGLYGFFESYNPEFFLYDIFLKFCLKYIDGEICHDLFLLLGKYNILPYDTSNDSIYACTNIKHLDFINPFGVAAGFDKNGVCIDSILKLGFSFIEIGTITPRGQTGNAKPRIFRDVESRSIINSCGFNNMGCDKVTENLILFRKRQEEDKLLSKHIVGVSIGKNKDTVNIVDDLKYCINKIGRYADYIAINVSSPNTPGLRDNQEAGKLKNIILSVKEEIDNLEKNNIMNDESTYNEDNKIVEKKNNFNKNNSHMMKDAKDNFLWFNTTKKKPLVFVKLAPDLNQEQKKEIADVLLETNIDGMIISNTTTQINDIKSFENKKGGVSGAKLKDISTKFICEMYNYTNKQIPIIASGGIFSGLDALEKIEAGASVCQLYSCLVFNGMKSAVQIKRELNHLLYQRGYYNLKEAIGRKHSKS

[15] = P. aeruginosa biofilm formation inhibitors, primary screen, strain PAO1, LB-PBS medium, absorbance 600 nm (AID 1176); also: test concentration not given here; details: P. aeruginosa PAO1 growth/biofilm, A600, 12 h; higher = more signal
[16] = S. cerevisiae RM11-1a growth modifiers, primary screen, strain RM11-1a, OD600, basal, 24 h (AID 1177); details: OD600, 24 h, higher = more signal, called active from +8 up or from −8 down;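 also: cultures grown under basal conditions with no added stressor; test concentration not given here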
[17] = E. coli acrAB mutant growth effects, primary screen, E. coli filamentation inducers, strain DRC39, OD650, 24 h (AID 1178); details: higher = more signal, called active from +8 up or from −8 down;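 also: growth measured as culture turbidity by optical density at 650 nm; test concentration not given here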
[18] = E. coli acrAB mutant growth effects, primary screen, E. coli filamentation inducers, strain DRC39, OD650, 48 h (AID 1179);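 also: screen aims at cell division blockers that make cells filament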; details: E. coli DRC39 delta-acrAB growth, higher = more signal, called active from +8 up or from −8 down
[19] = RPMI8226 myeloma cell viability, profiling panel, resazurin fluorescence, basal, 24 h, PK04 Diversity Set (AID 1180); details: higher = more signal;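 also: RPMI8826 multiple myeloma cell line at 5000 cells per well; test concentration not given here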
[20] = target: E3 ubiquitin-protein ligase XIAP (Homo sapiens) (UniProt P98170); test: XIAP binders, primary screen, biophysical, small-molecule microarray, fluorescence 635 nm (AID 1181); details: small-molecule microarray binding, higher = more signal;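 also: score merges 667 nm emission and signal to noise over triplicate slides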
Chain of E3 ubiquitin-protein ligase XIAP (Homo sapiens) (P98170 whole entry, looked up): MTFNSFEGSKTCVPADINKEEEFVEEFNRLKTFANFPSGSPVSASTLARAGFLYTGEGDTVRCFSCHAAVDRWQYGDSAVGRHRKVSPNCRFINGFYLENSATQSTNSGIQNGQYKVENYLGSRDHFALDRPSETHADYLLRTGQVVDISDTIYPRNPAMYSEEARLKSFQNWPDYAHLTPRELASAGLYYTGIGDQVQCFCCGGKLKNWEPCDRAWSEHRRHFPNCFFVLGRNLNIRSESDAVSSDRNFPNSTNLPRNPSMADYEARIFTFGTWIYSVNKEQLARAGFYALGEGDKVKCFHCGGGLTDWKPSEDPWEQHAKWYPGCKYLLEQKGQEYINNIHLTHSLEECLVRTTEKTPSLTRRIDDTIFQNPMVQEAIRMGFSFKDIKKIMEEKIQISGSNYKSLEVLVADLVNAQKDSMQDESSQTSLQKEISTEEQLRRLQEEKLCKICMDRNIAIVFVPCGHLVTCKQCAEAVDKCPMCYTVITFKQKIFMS

## COCCOC(=O)N1C(=O)[C@@]2(c3cc(C#Cc4ccc(OC)cc4)ccc31)[C@H](c1ccc(OCCO)cc1)N1[C@H](c3ccccc3)[C@H](c3ccccc3)OC(=O)[C@H]1[C@@H]2C(=O)N1CCN(c2ncccn2)CC1
[1]
  z-score: -0.76
[2]
  z-score: 0.901
[3]
  z-score: -0.169
[4]
  z-score: -0.624
[5]
  z-score: -0.412
[6]
  z-score: 0.548
[7]
  z-score: 2.18 (inactive)
[8]
  z-score: -0.351
[9]
  z-score: -0.857
[10]
  z-score: -0.0439 (inactive)
[11]
  z-score: -0.107
[12]
  z-score: 3.4 (inactive)
[13]
  z-score: 0.202 (inactive)
[14]
  composite z-score: -1.76 (inactive)
[15]
  z-score: 1.9 (inactive)
[16]
  z-score: 3.43 (inactive)
[17]
  z-score: 0.129 (inactive)
[18]
  z-score: -0.312 (inactive)
[19]
  z-score: 0.55
[20]
  composite z-score: 0.0623

## C=CC[C@]1(C(=O)NCCCOC)N=C(c2ccc(OCCCO)cc2)O[C@H]1c1ccccc1CN=[N+]=[N-]
[1]
  z-score: 0.566
[2]
  z-score: 0.243
[3]
  z-score: 0.716
[4]
  z-score: -1.86
[5]
  z-score: -0.134
[6]
  z-score: 1.76
[7]
  z-score: -0.299 (inactive)
[8]
  z-score: -1.25
[9]
  z-score: -0.142
[10]
  z-score: -0.0227 (inactive)
[11]
  z-score: 0.127
[12]
  z-score: -0.024 (inactive)
[13]
  z-score: -0.266 (inactive)
[14]
  composite z-score: -0.339 (inactive)
[15]
  z-score: 0.978 (inactive)
[16]
  z-score: -0.755 (inactive)
[17]
  z-score: -0.161 (inactive)
[18]
  z-score: -0.347 (inactive)
[19]
  z-score: -0.257
[20]
  composite z-score: -0.0134

## CCCC[C@@H]1C[C@H]1[C@@H](NC(=O)c1ccccc1)c1ccc(C(=O)OC)cc1
[1]
  z-score: -0.992
[2]
  z-score: -0.334
[3]
  z-score: -0.197
[4]
  z-score: -1.2
[5]
  z-score: -2.68
[6]
  z-score: -2.55
[7]
  z-score: -1.18 (inactive)
[8]
  z-score: 0.461
[9]
  z-score: -1.12
[10]
  z-score: 0.571 (inactive)
[11]
  z-score: -0.186
[12]
  z-score: -1.61 (inactive)
[13]
  z-score: -0.892 (inactive)
[14]
  composite z-score: -0.265 (inactive)
[15]
  z-score: 0.771 (inactive)
[16]
  z-score: -0.75 (inactive)
[17]
  z-score: -0.986 (inactive)
[18]
  z-score: -0.885 (inactive)
[19]
  z-score: 0.0845
[20]
  composite z-score: -0.0143

## COc1cc2c(cc1OC)CN(C(=O)[C@H]1[C@@H]3C(=O)O[C@@H](c4ccccc4)[C@@H](c4ccccc4)N3[C@@H](c3ccc(O)cc3)[C@]13C(=O)Nc1ccc(C#CCCO)cc13)CC2
[1]
  z-score: 0.0351
[2]
  z-score: 1.04
[3]
  z-score: -0.162
[4]
  z-score: -0.233
[5]
  z-score: -1.46
[6]
  z-score: -1.46
[7]
  z-score: 0.292 (inactive)
[8]
  z-score: -0.568
[9]
  z-score: 0.0874
[10]
  z-score: 0.125 (inactive)
[11]
  z-score: -0.29
[12]
  z-score: 0.966 (inactive)
[13]
  z-score: 0.577 (inactive)
[14]
  composite z-score: 0.857 (inactive)
[15]
  z-score: 0.393 (inactive)
[16]
  z-score: 1.16 (inactive)
[17]
  z-score: 0.0945 (inactive)
[18]
  z-score: -0.712 (inactive)
[19]
  z-score: 0.756
[20]
  composite z-score: -0.249

## CC1CC/C=C\[C@H]2OC34C=CCN(C(C)(C)C)C(=O)[C@H]3N(C(C)CO)C(=O)[C@@H]4C2C(=O)O1 (stereo not given in full)
[1]
  z-score: 0.593
[2]
  z-score: -0.691
[3]
  z-score: 0.292
[4]
  z-score: 0.771
[5]
  z-score: -0.192
[6]
  z-score: -0.0168
[7]
  z-score: -0.43 (inactive)
[8]
  z-score: -0.164
[9]
  z-score: -0.726
[10]
  z-score: -0.388 (inactive)
[11]
  z-score: 0.0366
[12]
  z-score: -0.623 (inactive)
[13]
  z-score: -2.21 (inactive)
[14]
  composite z-score: -3.09 (inactive)
[15]
  z-score: -0.525 (inactive)
[16]
  z-score: 0.723 (inactive)
[17]
  z-score: 0.606 (inactive)
[18]
  z-score: 0.771 (inactive)
[19]
  z-score: -0.0501
[20]
  composite z-score: 0.501

## C=CCN1C(=O)[C@]2(O[C@H](CCn3cc([C@H](O)c4ccccc4)nn3)[C@@H]([Si](C)(C)c3ccc(OC)cc3)[C@@H]2C)c2ccccc21
[1]
  z-score: -0.366
[2]
  z-score: 0.76
[3]
  z-score: -1.85
[4]
  z-score: -2.65
[5]
  z-score: -4.3
[6]
  z-score: -0.97
[7]
  z-score: 0.203 (inactive)
[8]
  z-score: -0.953
[9]
  z-score: -2.26
[10]
  z-score: -1.75 (inactive)
[11]
  z-score: -1.25
[12]
  z-score: -0.242 (inactive)
[13]
  z-score: -1.68 (inactive)
[14]
  composite z-score: -0.591 (inactive)
[15]
  z-score: 1.29 (inactive)
[16]
  z-score: 0.507 (inactive)
[17]
  z-score: 0.617 (inactive)
[18]
  z-score: 0.169 (inactive)
[19]
  z-score: -1.69
[20]
  composite z-score: -0.104

## COCCOC(=O)N1C(=O)[C@@]2(c3cc(C#Cc4ccc(OC)cc4)ccc31)[C@H](c1ccccc1OCCO)N1[C@H](c3ccccc3)[C@H](c3ccccc3)OC(=O)[C@H]1[C@@H]2C(=O)NC[C@H](O)c1ccccc1
[1]
  z-score: -0.796
[2]
  z-score: 1.02
[3]
  z-score: -0.206
[4]
  z-score: -0.889
[5]
  z-score: -2.23
[6]
  z-score: 0.117
[7]
  z-score: 3.21 (inactive)
[8]
  z-score: -0.485
[9]
  z-score: -1.26
[10]
  z-score: -0.762 (inactive)
[11]
  z-score: 0.48
[12]
  z-score: 2.55 (inactive)
[13]
  z-score: -0.444 (inactive)
[14]
  composite z-score: -1.22 (inactive)
[15]
  z-score: 3.27 (inactive)
[16]
  z-score: 3.17 (inactive)
[17]
  z-score: 0.418 (inactive)
[18]
  z-score: 0.127 (inactive)
[19]
  z-score: -0.82
[20]
  composite z-score: -0.0421

## COC(=O)[C@@]1(Cc2ccc(F)cc2)[C@H]2c3cc(C(=O)N4CCCC4)n(Cc4ccc(S(C)(=O)=O)cc4)c3C[C@H]2CN1C(=O)c1ccccc1
[1]
  z-score: 0.0676
[2]
  z-score: 0.582
[3]
  z-score: -0.035
[4]
  z-score: -1.23
[5]
  z-score: -1.35
[6]
  z-score: 2.11
[7]
  z-score: -1.3 (inactive)
[8]
  z-score: 0.611
[9]
  z-score: -0.583
[10]
  z-score: 0.039 (inactive)
[11]
  z-score: -0.608
[12]
  z-score: 1.01 (inactive)
[13]
  z-score: -1.03 (inactive)
[14]
  composite z-score: -0.159 (inactive)
[15]
  z-score: 1.09 (inactive)
[16]
  z-score: 0.458 (inactive)
[17]
  z-score: -1.12 (inactive)
[18]
  z-score: -0.704 (inactive)
[19]
  z-score: -0.948
[20]
  composite z-score: 0.261

## COc1ccc(C#Cc2ccc3c(c2)[C@]2(C(=O)N3)[C@H](c3ccccc3OCCO)N3[C@H](c4ccccc4)[C@H](c4ccccc4)OC(=O)[C@H]3[C@@H]2C(=O)Nc2nc3ccccc3s2)cc1
[1]
  z-score: 0.855
[2]
  z-score: 0.453
[3]
  z-score: -0.543
[4]
  z-score: -2.43
[5]
  z-score: -2.65
[6]
  z-score: -3.4
[7]
  z-score: 2.29 (inactive)
[8]
  z-score: -0.631
[9]
  z-score: -1.28
[10]
  z-score: -2.07 (inactive)
[11]
  z-score: -0.927
[12]
  z-score: 1.35 (inactive)
[13]
  z-score: -0.545 (inactive)
[14]
  composite z-score: -30.7 (active)
[15]
  z-score: 2.77 (inactive)
[16]
  z-score: 2.93 (inactive)
[17]
  z-score: 0.0225 (inactive)
[18]
  z-score: 0.132 (inactive)
[19]
  z-score: -1.76
[20]
  composite z-score: 0.0471
